# U2OS ROS induce = cancer cell ROS induction. U2OS ROS induction, H2DCF-DA fluorescence. ROS induction (% of piperlongumine), % at 10 µM. actives 2% (n = 46,000). AID 624156; in the data active = ROS induction above about 79%, passing the limit was not always enough;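 note: 0% = DMSO vehicle median and 100% = reference compound median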
# * hit, by the source's call. Only a selection was taken, and hits are over-represented in it overall.
SMILES,U2OS ROS induce
O=C1C(=O)N(c2ccccn2)C(c2ccccc2)C1C(=O)c1cccs1 (stereo not given),-9
COc1cc2c(cc1OC)CN(C(=O)[C@H]1[C@@H]3C(=O)O[C@@H](c4ccccc4)[C@@H](c4ccccc4)N3[C@@H](c3ccccc3OCCO)[C@]13C(=O)Nc1ccc(C#CCNC(N)=O)cc13)CC2,19
C=C1C(=O)O[C@H]2[C@H]1[C@@H](OC(=O)/C(C)=C/C)C(OC(C)=O)/C(C(=O)OC)=C\CC[C@@]1(C)O[C@H]21 (stereo not given in full),32
COc1ccc(-n2cc(C(=O)N3CCCN(Cc4ccccc4F)C3)c3ccccc3c2=O)cc1,-7
C[C@H]1CN([C@@H](C)CO)C(=O)Cc2cc(NC(=O)Cc3cn(C)c4ccccc34)ccc2O[C@H]1CN(C)Cc1ccc(C(=O)Nc2ccccc2N)cc1,26
CN1C2=C(C(=O)CC(C)(C)C2)C(c2ccccc2OCC(=O)Nc2ccc(F)cc2)C2=C1CC(C)(C)CC2=O,134*
COc1ccc(C#Cc2ccc3c(c2)[C@]2(C(=O)N3)[C@H](C(=O)N3CCc4cc(OC)c(OC)cc4C3)[C@H]3C(=O)O[C@H](c4ccccc4)[C@H](c4ccccc4)N3[C@@H]2c2ccc(OCCO)cc2)cc1,23
COc1cccc(NC(=S)N2CCC3(CC2)CC(=O)c2ccccc2O3)c1,-1
COc1ccc(CN(C)C[C@@H]2OCCCC[C@@H](C)Oc3ccc(NS(=O)(=O)c4ccc(F)cc4)cc3C(=O)N([C@H](C)CO)C[C@@H]2C)cc1,16
O=C1O[C@@H](c2ccccc2)[C@@H](c2ccccc2)N2[C@@H](c3ccc(OCCO)cc3)[C@]3(C(=O)Nc4ccc(C#CCCO)cc43)[C@@H](C(=O)N3CCCCCCC3)[C@H]12,17
NC(=S)N1C(c2ccccc2)CCN1c1ccccc1 (stereo not given),6
CC12C=CC(=O)C=C1CCC1C2=CCC2(C)C1CC[C@@H]2C(=O)CN1CCN(c2cc(N3CCCC3)nc(N3CCCC3)n2)CC1 (stereo not given in full),174*
CCOC(=O)c1cnn(CCOC(=O)c2ccccc2F)c1NC(=O)c1ccccc1F,0
CC(=O)N(/C=C1\SC(=S)N(Cc2ccccc2)C1=O)c1ccccc1,-9
COC(=O)c1sc2nc(C)cc(C(F)(F)F)c2c1N,4
Cc1ccc(-c2nc(S(=O)(=O)c3ccc(F)cc3)c(NCc3ccco3)o2)cc1,6
CCCN(C(=O)Cc1c(C(=O)O)n(CC)c2ccccc12)c1cccc(Cl)c1,11
O=C(NCc1ccccc1)N1CCSc2ccccc21,-5
COc1cc(-c2oc3cc(O)cc(O)c3c(=O)c2O[C@@H]2O[C@H](CO)[C@@H](O)[C@H](O)[C@H]2O)ccc1O[C@@H]1O[C@H](CO)[C@@H](O)[C@H](O)[C@H]1O,-6
O=C(CSc1nc2nccnc2c(=O)n1Cc1ccccc1)Nc1ccccc1C(F)(F)F,-9
Cc1ccc(S(=O)(=O)Nc2ccc3c(c2)CC(=O)N([C@H](C)CO)C[C@H](C)[C@H](CN(C)S(=O)(=O)c2cccs2)O3)cc1,96*
CCOC(=O)CSc1nc2c(sc3ccccc32)c(=O)n1Cc1ccccc1,65
O=C(Oc1nsnc1N1CCCCC1)N(c1ccccc1)c1ccccc1,7
CCc1cccc2c(C(C(=O)c3ccccc3)c3c[nH]c4c(CC)cccc34)c[nH]c12,14
O=c1c2ccccc2n2c(-c3ccsc3)nnc2n1Cc1ccccc1,6
SMILES,U2OS ROS induce
COC(=O)c1ccc(C2C3=C(CC(C)(C)CC3=O)Nc3ccccc3N2C(=O)C(C)C)cc1 (stereo not given),-5
C[C@H](CO)N1C[C@H](C)[C@H](CN(C)Cc2ccc(Oc3ccccc3)cc2)Oc2ccc(NS(=O)(=O)c3cn(C)cn3)cc2CC1=O,29
C[C@H]1CN([C@@H](C)CO)C(=O)Cc2cc(NS(=O)(=O)c3cn(C)cn3)ccc2O[C@@H]1CN(C)Cc1ccc(Oc2ccccc2)cc1,-7
O=C(O)c1ccc(CNC(=O)c2ccc(NC(=O)c3ccco3)cc2)cc1,99*
C=C1C(=O)O[C@@H]2[C@H]1[C@H](O)C[C@]1(C)[C@@H](O)CC=C(C)[C@@H]21,34
COc1ccc([Si](C)(C)[C@H]2[C@H](CCO)O[C@@]3(C(=O)N(Cc4ccccc4)c4ccc(N5CCOC5=O)cc43)[C@@H]2C)cc1,36
Cc1cccc(N(CC(=O)Nc2ccccc2)S(C)(=O)=O)c1C,-4
COC(=O)C(CC#Cc1ccc2c(c1)[C@]1(C(=O)N2)[C@H](C(=O)N2CCc3cc(OC)c(OC)cc3C2)[C@H]2C(=O)O[C@H](c3ccccc3)[C@H](c3ccccc3)N2[C@@H]1c1ccc(OCCO)cc1)C(=O)OC,26
Cc1c(C#N)c2nc3c(c(-c4ccccc4)c2n1-c1ccccc1)CCCC3,55
COc1ccc(NC2=Nc3ccccc3CCC2)cc1,-1
NC1=NC(=O)/C(=C/c2ccc(I)o2)S1,141*
COCCOC(=O)N1C(=O)[C@@]2(c3cc(C#CC4(O)CCCCCC4)ccc31)[C@H](c1ccc(OCCO)cc1)N1[C@H](c3ccccc3)[C@H](c3ccccc3)OC(=O)[C@H]1[C@@H]2C(N)=O,-1
Cc1cc(C(=O)Nc2cccc3c2O[C@H](CN(C)Cc2ccc(-c4ccccc4)cc2)[C@@H](C)CN([C@@H](C)CO)C3=O)n(C)n1,214*
O=C(NCCc1ccc(Cl)cc1)c1cc(=O)[nH]c2ccc(Br)cc12,-11
C[C@@H]1CN([C@H](C)CO)C(=O)Cc2cc(NS(=O)(=O)c3cn(C)cn3)ccc2O[C@@H]1CN(C)Cc1ccc(Oc2ccccc2)cc1,80*
CCOC(=O)c1c(CSc2nc(C)ccc2C#N)oc2ccc(OC(C)=O)cc12,154*
O=C(Nc1cc(Cl)ccc1Cl)c1cc(S(=O)(=O)NC2CCCC2)ccc1F,27
COc1ccc(C(C)(C)C)cc1S(=O)(=O)NCC1CCCO1 (stereo not given),8
C=CCNC(=O)[C@@H]1[C@H]2C(=O)O[C@H](c3ccccc3)[C@H](c3ccccc3)N2[C@H](c2ccccc2OCCO)[C@@]12C(=O)N(C(=O)OCCOC)c1ccc(C#CCC(C(=O)OC)C(=O)OC)cc12,110*
Cc1noc(C)c1NC(=O)Nc1ccc2c(c1)CC(=O)N([C@H](C)CO)C[C@@H](C)[C@@H](CN(C)S(=O)(=O)c1cccs1)O2,106*
O=C1CCC(=O)N1CCc1c[nH]c2ccc(OCc3ccccc3)cc12,-7
C[C@@H]1CN([C@H](C)CO)C(=O)Cc2cc(NC(=O)CCCCCC(=O)Nc3ccccc3N)ccc2O[C@@H]1CN(C)Cc1ccc(Cl)c(Cl)c1,84*
Cc1noc(C)c1S(=O)(=O)Nc1ccc2c(c1)C(=O)N([C@H](C)CO)C[C@H](C)[C@@H](CN(C)Cc1ccc(Cl)c(Cl)c1)O2,72
CNC(=O)C(C)n1c2ccccc2c2cn[nH]c(=O)c21 (stereo not given),-2
N#CC1=C(N)Nc2c(c(=O)oc3ccccc23)C1c1ccc(Br)cc1 (stereo not given),81*
SMILES,U2OS ROS induce
C[C@@H]1CCCCO[C@@H](CN(C)C(=O)Nc2cccc3ccccc23)[C@@H](C)CN([C@H](C)CO)C(=O)c2cc(NC(=O)Nc3cccc4ccccc34)ccc2O1,48
Cc1cccc(-n2ncc3c(NCCc4ccccc4)ncnc32)c1,19
COC(=O)c1cc(S(=O)(=O)/C=C/c2ccccc2)c(Cl)cc1Cl,121*
O=C(O[C@H]1[C@H](Oc2ccccc2COC(=O)C2(O)C=CCCC2=O)O[C@H](CO)[C@@H](O)[C@@H]1O)c1ccccc1 (stereo not given in full),6
C[C@@H]1CCCCO[C@@H](CN(C)S(=O)(=O)c2ccc(Cl)cc2)[C@@H](C)CN([C@H](C)CO)C(=O)c2cc(NC(=O)c3ccccc3)ccc2O1,133*
O=C(Cc1cccc2ccccc12)Nc1ccc(S(=O)(=O)N2CCCC2)cc1,15
C[C@@H]1CN([C@@H](C)CO)C(=O)c2cccc(NC(=O)c3ccc(-c4nccs4)cc3)c2O[C@@H]1CN(C)S(=O)(=O)c1cccs1,29
C[C@@H]1CN([C@@H](C)CO)C(=O)c2cc(NC(=O)Nc3cccc4ccccc34)ccc2O[C@@H]1CN(C)C(=O)Nc1ccc(C(F)(F)F)cc1,42
C=CCNC(=O)[C@@H]1[C@H]2C(=O)O[C@H](c3ccccc3)[C@H](c3ccccc3)N2[C@H](c2ccccc2OCCO)[C@@]12C(=O)Nc1ccc(C#CC3=CCCCC3)cc12,-7
Oc1ccccc1-c1cc(-c2ccccc2O)nc(-c2ccccc2)n1,2
O=CNc1nonc1NC(=O)c1ccccc1Cl,-9
O=C(CN1C(=O)C(c2ccccc2)=NC12CCCC2)Nc1ccccc1,9
CCc1nnc(SC(CC)C(=O)N2CCCCCC2)c2cc3sccc3n12 (stereo not given),1
O=C(Cc1ccc(Br)cc1)Nc1nccs1,-19
CCN(CC)S(=O)(=O)c1ccc(Nc2c3c(nc4ccccc24)CCCC3)cc1,45
O=C(N1CCOCC1)[C@@]1(CCS(=O)(=O)c2ccccc2)N=C(c2ccc(OCCCO)cc2)O[C@H]1c1ccccc1,12
O=C(Nc1nc2ccccc2s1)C1CC1,-7
CCOc1ccc(-c2cc(NC(=O)Nc3ccc(F)cc3)c(C(=O)OC)s2)cc1,35
